From PubChem BioAssay (NCI)
This is part of a sample that, as a whole, favours compounds with a hit. Of some 83,000 tested, about 20% had one in any assay.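 Results are percent growth after 48 hours of single-concentration exposure. 100 means growth as in untreated cells, lower positive values show inhibition; negative values down to -100 show cell death.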 Activity calls are given as the source filed them.

System: A498 renal
Assay: NCI-60 one-dose screen, 48 h (100 = growth as untreated, 0 = no growth, -100 = all killed)
Settings: 10 µM unless noted
Procedure: Growth inhibition of the A498 human tumor cell line is measured as a screen for anti-cancer activity. Cells are grown in 96 well plates and exposed to the test compound for 48 hours. Compounds are tested at a single concentration, which is 10^-5 M for most compounds. The reported endpoint is percent growth (GI% or GIPRCNT), where numbers from 0 - 100% represent growth inhibition, and numbers from -100% - 0 represent cell death. For example, a value of 40 represents 60% growth inhibition. A value of 0 means no net growth occurred over the course of the experiment. A value of -40 indicates 40% of cells at the beginning of the experiment died by the end of the experiment. A value of -100 means all cells are dead at the end of the experiment.
NCI-60 Human Tumor Cell Lines Screen was performed using the standard one-dose NCI protocol, which is described in more detail at https://dtp.cancer.gov/discovery_development/nci-60/default.htm.
Compounds with GIPRCNT values below 10 were considered active. Activity score was based on GIPRCNT using the following formula: […]
Score is 0 for GIPRCNT values of 100 or above, 50 for GIPRCNT values of 0, and 100 for GIPRCNT values of -100.

SMILES	growth
COc1cc(-c2cc(-c3nc4ccc(Cl)cc4[nH]3)[nH]n2)cc(OC)c1OC	39.2% (inactive)
C/C(Cc1ccc(Cl)cc1)=C(\c1ccc(OCCN2CCCCCC2)cc1)c1ccc(OC(=O)C2CCCCC2)cc1	82% (inactive)
NS(=O)(=O)N(c1cc(C(F)(F)F)cc(C(F)(F)F)c1)C1CCN(Cc2ccc(F)cc2)CC1	76.3% (inactive)
COc1ccc(-c2cnoc2-c2cc(OC)c3c(c2)OCCO3)cc1	-8.01% (active)
O=[N+]([O-])c1cccc(-c2nc3sccn3c2-c2ccnc(NCCNS(=O)(=O)c3ccc(C(F)(F)F)cc3)n2)c1	36.6% (inactive)
CS(=O)(=O)c1c(Nc2ccccc2)n[nH]c1N	115% (inactive)
COc1c(Cl)cc(Cl)cc1Cl	96.5% (inactive)
COc1ccc(-c2cc(NC(=O)Nc3ccc(O)cc3)no2)cc1	30.9% (inactive)
c1ccc(-c2nc(N3CCOCC3)c3c4c(sc3n2)CCCCC4)nc1	9.92% (active)
Cc1cc(N/N=C/c2nc(-c3ccc(Cl)cc3)oc2C)c2cc(Cl)ccc2n1	86.9% (inactive)
CCC(c1ccc(O)cc1)C(CC)c1ccc(O)c(F)c1 (stereo not given)	107% (inactive)
Clc1cccc(Nc2nc(Nc3cnc4ccccc4c3)c3[nH]cnc3n2)c1	60% (inactive)
NC(=S)N/N=C/c1ccc(OCc2ccccc2)cc1	71.5% (inactive)
CN(C)CCCC(=O)Nc1ccc(Cn2nnc3c2C(=O)c2nnn(Cc4ccc(NC(=O)CCCN(C)C)cc4)c2C3=O)cc1	72.9% (inactive)
CCN(CC)CCCC(C)NCCCNc1cccc2cccnc12 (stereo not given)	81.8% (inactive)
COc1ccc(-c2cn3c(ccc4ccccc43)n2)cc1	116% (inactive)
CN1CCN(Cc2ccc(NC(=O)c3[nH]ncc3Nc3ncnc4sccc34)cc2)CC1	-35.5% (active)
CCCCCCCCCCCCN1CCCC(C)C1 (stereo not given)	104% (inactive)
COc1ccc(CNc2nccnn2)cc1	90.2% (inactive)
Cc1ccc(-c2nc(/C=N/Nc3cc(C)nc4ccc(Cl)cc34)c(C)o2)cc1	67.6% (inactive)

SMILES	growth
c1ccc2sc(SCCCn3ccnc3)nc2c1	80.6% (inactive)
CC(=O)OC1Oc2cc(C)c(C)cc2-c2oc(=O)c(-c3cc4ccc(N(C)C)cc4oc3=O)cc21 (stereo not given)	57.8% (inactive)
Cc1ccc2c(NCCCN(C)C)c3c(C)nn(C)c3nc2c1	28.3% (inactive)
NS(=O)(=O)c1ccc(Nc2nc3n[nH]c(Nc4ccccc4)c3c(=O)[nH]2)cc1	88.9% (inactive)
CSc1nc(NCCCNc2ccnc3cc(Cl)ccc23)cc(-c2ccccc2)n1	40.2% (inactive)
O=C(CCCCN1CCOCC1)Nc1ccc(Cn2nnc3c2C(=O)c2nnn(Cc4ccc(NC(=O)CCCCN5CCOCC5)cc4)c2C3=O)cc1	-91.1% (active)
C=CC[N+]1(CC)CCN=C1CCCCCCCCCCCCCCCCC (stereo not given)	-15.6% (active)
Cc1ccc2c(c1)O/C(=C\c1cccc(OCC(=O)c3ccccc3)c1)C2=O	106% (inactive)
COc1cnc2c(c1)C(=O)c1c-2n(CCCN2CCCC2)c(=O)c2cc([N+](=O)[O-])ccc12	-97.9% (active)
CN(C)c1ccc(/C=C(\C#N)c2nc3ccccc3s2)cc1	112% (inactive)
CCCCCC(=O)N(CCCC)CCCC	127% (inactive)
COc1cc(-c2nc3ccccc3s2)ccc1NC(=O)COc1ccc(Cl)cc1	97.3% (inactive)
COc1ccc(/C=N\NC(=O)CN2CCN(c3cc4c(cc3F)c(=O)c(C(=O)N/N=C/c3ccc(OC)cc3)cn4C3CC3)CC2)cc1	73.6% (inactive)
O=C1C[C@H](Sc2nc(-c3ccc(F)cc3)cc(C(F)(F)F)n2)[C@H]2CO[C@@H]1O2	105% (inactive)
CCOC(=O)c1cnc2ccc(OC)cc2c1Nc1cccc(S(=O)(=O)NC)c1	95.9% (inactive)
COc1cccc(/C=C\C(=O)c2ccccc2)c1	93.8% (inactive)
COc1ccc(C(=O)/C=C/c2c[n+](=O)c3ccc(F)cc3n2[O-])cc1	109% (inactive)
COc1cc(NCCCCN=C(N)NC(N)=NC(C)C)c2ncccc2c1	133% (inactive)
O=C(/C=C/c1cc2ccccc2[nH]c1=O)/C=C/c1cc2ccccc2[nH]c1=O	30.4% (inactive)
COc1ccc(CN2C(=O)/C(=C\c3cc(OC)c(OC)c(OC)c3)c3cc(OC)ccc32)cc1	38.6% (inactive)
